Among the data in PMC7819943, “Rice protein-binding microarrays: a tool to detect cis-acting elements near promoter regions in rice” are binding signal values, retold here.

The full ranking holds about 68,000 sequences; the median of “fluorescence intensity (a.u.)” is about 9,100, and the highest 2% start at about 16,000. The full list was thinned out, with the highest values kept by preference.

In this assay the target is OsWRKY34 (Oryza sativa, UniProt Q0JBA9 1-250). The assay is described as follows: protein-binding microarray (RPBM); PBS, 2% BSA, 51.3 ng/ul salmon testes DNA, 50 uM zinc acetate, 200 nM TF, 25 C, 1 h; high values mean tight binding. Particulars: protein: recombinant; tags: N-terminal polyhistidine and DsRed monomer fusion (pET32a); label: CyDye5-dUTP incorporated in the synthesized complementary strand; 3' TTTTT single-stranded linker to array surface; dsDNA, one strand shown. The gist of the method: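 Transcription factors were made in E. coli BL21-CodonPlus as N-terminal fusions to a polyhistidine tag and DsRed, then purified on Ni–NTA. After primer extension with Cy5-dUTP and blocking with 2% BSA, a custom Agilent array was exposed for 1 h at 25 °C to 200 nM protein in PBS, 2% BSA, salmon testes DNA and 50 µM zinc acetate. Washed arrays were scanned on an Axon 4000B, and the binding signal is per-feature fluorescence intensity in arbitrary units.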
OsWRKY34, sequence (Q0JBA9 entry or part of it): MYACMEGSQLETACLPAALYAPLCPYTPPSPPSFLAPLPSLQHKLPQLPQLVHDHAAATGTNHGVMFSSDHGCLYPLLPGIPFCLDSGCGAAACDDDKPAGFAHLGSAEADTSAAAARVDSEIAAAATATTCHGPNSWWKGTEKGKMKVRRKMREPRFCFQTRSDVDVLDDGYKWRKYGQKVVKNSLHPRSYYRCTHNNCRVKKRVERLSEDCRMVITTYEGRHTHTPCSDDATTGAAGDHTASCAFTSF
In the case of “GGGGAAGGAGAAGAGGAAGGAGAGGGGAGGAGGAGGAGGGCGGAGTCACCTAGTGCAG”, the binding signal was 8870 fluorescence intensity (a.u.).
As for “CGGTTGCGGGTGGGCAGCGGCAGCGTCGCCGGCTGGGGCGCGGAGTCACCTAGTGCAG”, the figure is 9840 fluorescence intensity (a.u.); as for “TCCGTATTTTAATGTATGACGCTGTTGACTTTCGACCTACCGGAGTCACCTAGTGCAG”, 13900 fluorescence intensity (a.u.); as for “CATTTTTGTTTTTTACTGGGAGATTTTTTTTCCTTTTTCTCGGAGTCACCTAGTGCAG”, 11200 fluorescence intensity (a.u.).
As for “GGGGATTTTTTTTTCGGATCCAGAACGATCAGAGAGGGAGCGGAGTCACCTAGTGCAG”, the figure is 9300 fluorescence intensity (a.u.).
With “ATTTTTTTTTGGCATAGTTTGTGTTCACTGCAAAAATCACCGGAGTCACCTAGTGCAG”, the binding signal was 9080 fluorescence intensity (a.u.).
As to “GTGCCTAACAATCTGCTGCTTTTTACCCGCCAAGTATCTTCGGAGTCACCTAGTGCAG”, the binding signal is 8180 fluorescence intensity (a.u.).
Consider “TGGGAAGTACATATGTAATGTTGTTTATTTATTTTTGTTTCGGAGTCACCTAGTGCAG”, for which the binding signal was 9860 fluorescence intensity (a.u.).
As for “GCGTGTGTTGTGAGATGTATTATGTTGTGCTTTGTATTTTCGGAGTCACCTAGTGCAG”, the figure is 14900 fluorescence intensity (a.u.); as for “TTCTATTTTACCTCTCGTCTCTCTCCTCGCGGTCGCTTCTCGGAGTCACCTAGTGCAG”, 12800 fluorescence intensity (a.u.); as for “TCCCAAACCCCGCGCCGCCTCTTACCGCTTCGCGTCAGCTCGGAGTCACCTAGTGCAG”, 8490 fluorescence intensity (a.u.).
For “TTTTTCGCACGTTCTCTTTCGCCCTGTTTTTTTTGAAAGACGGAGTCACCTAGTGCAG”, the binding signal is 13300 fluorescence intensity (a.u.).
In the case of “TTACCAAACTGAAAATAAAAATGTGTGTTTTTTTTAATATCGGAGTCACCTAGTGCAG”, the binding signal is 9410 fluorescence intensity (a.u.).
Consider “CGGAGGGGTTGGGCTTGCGGGCGGCGTGTACCTTGTGCACCGGAGTCACCTAGTGCAG”, for which the binding signal was 9410 fluorescence intensity (a.u.).
As for “CGGGCGGATGAGGGGCGGCGATGGGCGGGCAAGGGGCGTGCGGAGTCACCTAGTGCAG”, the figure is 12500 fluorescence intensity (a.u.); as for “CTCGGCCAAAAAGAGATATCCCTTTCGCGCTCATCTTATCCGGAGTCACCTAGTGCAG”, 9980 fluorescence intensity (a.u.).
To “TTTTGCAAAGCATTCCTCGCGCTTTCAGCTAATTACGCATCGGAGTCACCTAGTGCAG” belongs 8500 fluorescence intensity (a.u.).
To “TAATGGAAAAAATTGTTTAAAAAAGGTCAAATAGTAAAAACGGAGTCACCTAGTGCAG” belongs 58800 fluorescence intensity (a.u.); to “AATCTACAAGATATATAACTAGATGTGTGGTGGGTTGAAACGGAGTCACCTAGTGCAG”, 8280 fluorescence intensity (a.u.).
For “GTTGCTTTTGCTGGAGTAGTACTTCTATTTATCTTCAAACCGGAGTCACCTAGTGCAG”, the binding signal was 9100 fluorescence intensity (a.u.).
For “AATGTTTGATACCGTTGACTTTTTAGTACGTGTTTGATCACGGAGTCACCTAGTGCAG”, the binding signal is 32600 fluorescence intensity (a.u.).
As for “TTCGGGGTGTTCGTCAAAAATGTGGGGAGGAGGCATGGATCGGAGTCACCTAGTGCAG”, the figure is 13100 fluorescence intensity (a.u.); as for “GCGGGTGTGGCATTGTGGGTAATCTCGGCCGTTCAAATATCGGAGTCACCTAGTGCAG”, 17300 fluorescence intensity (a.u.); as for “GTGTTCTCATTGTATTGGGTATTCAAATGTTTTGTAATATCGGAGTCACCTAGTGCAG”, 9730 fluorescence intensity (a.u.).
As for “AATCATCACATCATCACCGTCATCTTCTCTAGCATAGCAACGGAGTCACCTAGTGCAG”, the figure is 8050 fluorescence intensity (a.u.).
On to “CCTTCCCATGCTGCTGTGATGTGTCATACGCCGCCGCCACCGGAGTCACCTAGTGCAG”, for which the binding signal is 9920 fluorescence intensity (a.u.).
Regarding “TCCCAACCACACCCACCCACCCGCCCAATCCATCCACCAACGGAGTCACCTAGTGCAG”, the binding signal was 8860 fluorescence intensity (a.u.).
As to “TCCCTTCAAATATTGTTTTTCTTTTAACACTCAATCTCTCCGGAGTCACCTAGTGCAG”, the binding signal is 8940 fluorescence intensity (a.u.).
For “TAGAATTACATCTGATATACCGGTCTTACGCTCTTAGATTCGGAGTCACCTAGTGCAG”, the binding signal is 8860 fluorescence intensity (a.u.).
As to “GCCCAGCCCAGGCCCACCTTATGTTTTGTTGCATCTCTACCGGAGTCACCTAGTGCAG”, the binding signal is 10700 fluorescence intensity (a.u.).
In the case of “AATAGGGCATGAACCCCAGCCATTTCTCCTCATCCCACACCGGAGTCACCTAGTGCAG”, the binding signal was 63200 fluorescence intensity (a.u.).
Take “TTTTTTACCATGGGTCTTGCATTGAATTTTTCTTTTTTTTCGGAGTCACCTAGTGCAG”: the binding signal is 9890 fluorescence intensity (a.u.).
As for “TCCACCCATCGTTCTCATGACCTGCCAACCCCATCCCAGCCGGAGTCACCTAGTGCAG”, the binding signal is 10000 fluorescence intensity (a.u.).
For the sequence “GAACCCACATCCCACCATGACGCGCAATTACCTCATTATCCGGAGTCACCTAGTGCAG”, the binding signal is 17000 fluorescence intensity (a.u.).
In the case of “CTCTCTCCACCCTCAGCCGCCACACTCCCATCCATTCTCCCGGAGTCACCTAGTGCAG”, the binding signal is 9060 fluorescence intensity (a.u.).
On to “TGCCTAGATGAATACTGCATGTTTTTTTTTTGTTTGATTTCGGAGTCACCTAGTGCAG”, for which the binding signal is 9620 fluorescence intensity (a.u.).
Regarding “TCCACCCATCCTCATCATTATCCTCTCTCTCCTCTCTCACCGGAGTCACCTAGTGCAG”, the binding signal was 9640 fluorescence intensity (a.u.).
Turning to “CACAGGGCATGAATTGATGAATAGGATGGCCATTTTTTTTCGGAGTCACCTAGTGCAG”, the binding signal was 65000 fluorescence intensity (a.u.).
As for “TCATCCGCACCAACACCATTAGTTATATTACCCACACATCCGGAGTCACCTAGTGCAG”, the figure is 8520 fluorescence intensity (a.u.); as for “TCCTGTGCGCCTCCCTCGAGCGTGTGACTGTGTTTGTGACCGGAGTCACCTAGTGCAG”, 8710 fluorescence intensity (a.u.); as for “TTTAAGTTTGTTTGGTTGTGGGTTATAGGCTCTATTTCAACGGAGTCACCTAGTGCAG”, 12000 fluorescence intensity (a.u.).
Turning to “ATTTGCATGACATATATCATTACTACATTATTTTATATAGCGGAGTCACCTAGTGCAG”, the binding signal is 8930 fluorescence intensity (a.u.).
